Data on 22 molecules can be found in PubChem BioAssay (NCATS).

Test [1] concerns the target Rap guanine nucleotide exchange factor 3 (Homo sapiens) (UniProt O95398). As to the kind of experiment: Confirmatory qHTS for agonist of cAMP-regulated guanine nucleotide exchange factor 3 (EPAC1) (AID 1645881).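 Note: EPAC1 catalysed release of BODIPY-GDP from Rap1B seen as fluorescence loss; 100% = effect of cAMP agonist control; nearly all actives have a fitted effect of over 75% in size.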 On the technique in general: In qHTS, concentration-response curves come from the screen itself.
For test [2], the target named is Rap guanine nucleotide exchange factor 4 (Homo sapiens) (UniProt Q8WZA2). As to the kind of experiment: Confirmatory qHTS for agonist of cAMP-regulated guanine nucleotide exchange factor 4 (EPAC2) (AID 1645884). Note: % is set by controls: 0 for no effect and ±100 for the full control effect; nearly all actives have a fitted effect of over 65% in size.
Chain of Rap guanine nucleotide exchange factor 4 (Homo sapiens) (Q8WZA2 whole entry, looked up): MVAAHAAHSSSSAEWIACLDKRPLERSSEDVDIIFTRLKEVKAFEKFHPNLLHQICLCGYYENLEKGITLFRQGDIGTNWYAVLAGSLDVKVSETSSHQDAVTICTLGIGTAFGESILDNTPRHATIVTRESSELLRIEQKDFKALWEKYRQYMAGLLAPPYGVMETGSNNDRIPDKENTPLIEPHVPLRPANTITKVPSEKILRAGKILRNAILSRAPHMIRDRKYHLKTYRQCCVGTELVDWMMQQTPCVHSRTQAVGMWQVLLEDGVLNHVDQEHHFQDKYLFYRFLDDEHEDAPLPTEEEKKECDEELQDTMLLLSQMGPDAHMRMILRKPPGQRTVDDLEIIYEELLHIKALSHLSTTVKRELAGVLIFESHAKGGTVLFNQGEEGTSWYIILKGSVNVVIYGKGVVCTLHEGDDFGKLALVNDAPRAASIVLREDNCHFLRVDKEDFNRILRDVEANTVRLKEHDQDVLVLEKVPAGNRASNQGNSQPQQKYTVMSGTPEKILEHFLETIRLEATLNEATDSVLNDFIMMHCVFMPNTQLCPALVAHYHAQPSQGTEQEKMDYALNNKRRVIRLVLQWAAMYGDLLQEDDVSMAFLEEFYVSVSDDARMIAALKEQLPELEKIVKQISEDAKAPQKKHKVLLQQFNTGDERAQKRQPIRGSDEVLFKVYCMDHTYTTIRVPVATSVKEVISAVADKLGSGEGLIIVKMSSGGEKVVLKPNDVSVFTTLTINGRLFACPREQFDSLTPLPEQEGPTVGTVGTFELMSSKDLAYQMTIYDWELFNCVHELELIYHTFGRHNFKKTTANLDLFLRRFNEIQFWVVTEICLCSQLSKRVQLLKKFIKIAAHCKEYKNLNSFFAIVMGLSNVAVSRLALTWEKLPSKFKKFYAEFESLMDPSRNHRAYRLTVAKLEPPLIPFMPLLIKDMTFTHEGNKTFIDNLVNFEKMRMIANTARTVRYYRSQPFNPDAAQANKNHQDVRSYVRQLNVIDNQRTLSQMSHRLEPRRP
Test [3] shares this target. The experiment in a line: Confirmatory qHTS for antagonist of cAMP-regulated guanine nucleotide exchange factor 4 (EPAC2) (AID 1645885). For activity change, negative = inhibition: % is set by controls: 0 for no effect and ±100 for the full control effect. Note: nearly all actives have a fitted effect of over 25% in size. Note: potency is the fitted concentration of half-maximal effect.
Test [4] concerns the target Rap guanine nucleotide exchange factor 3 (Homo sapiens) (UniProt O95398). As to the kind of experiment: Counterscreen qHTS for antagonist of cAMP-regulated guanine nucleotide exchange factor 3 (EPAC1) (AID 1645888).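 Note: fluorescence loss as bound BODIPY-GDP is released from Rap1B; % of control where 0% means no effect.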 In short, it runs like this: (§1)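 Measured: fluorescence of BODIPY-GDP bound to Rap1B, which falls as exchange proceeds. Conditions include 50 uM competing GDP, 5 and 30 min reads, and a later cAMP challenge for antagonist detection.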
Background: The purpose of a counterscreen is to sort out artefacts and off-target activity.

For test [5] the target is unchanged. The experiment in a line: Counterscreen qHTS for agonist of cAMP-regulated guanine nucleotide exchange factor 3 (EPAC1) (AID 1645889). Note: % of control where 0% means no effect; nearly all actives have a fitted effect of over 40% in size. In short, it runs like this:
as §1

Structures are written as SMILES. Records with an inconclusive call do not appear. A number with no mark means an inactive call. Calls of active or inactive are those of the source. Calls come from the whole dose curve; as a rule, active = well fitted curve in the direction sought with a large enough effect; inconclusive = small, poorly fitted or top-dose-only effect, or another doubt; inactive = no such curve, though single readings can be large; an effect the other way counts as inactive or inconclusive.

Chain of Rap guanine nucleotide exchange factor 3 (Homo sapiens) (O95398 whole entry, looked up): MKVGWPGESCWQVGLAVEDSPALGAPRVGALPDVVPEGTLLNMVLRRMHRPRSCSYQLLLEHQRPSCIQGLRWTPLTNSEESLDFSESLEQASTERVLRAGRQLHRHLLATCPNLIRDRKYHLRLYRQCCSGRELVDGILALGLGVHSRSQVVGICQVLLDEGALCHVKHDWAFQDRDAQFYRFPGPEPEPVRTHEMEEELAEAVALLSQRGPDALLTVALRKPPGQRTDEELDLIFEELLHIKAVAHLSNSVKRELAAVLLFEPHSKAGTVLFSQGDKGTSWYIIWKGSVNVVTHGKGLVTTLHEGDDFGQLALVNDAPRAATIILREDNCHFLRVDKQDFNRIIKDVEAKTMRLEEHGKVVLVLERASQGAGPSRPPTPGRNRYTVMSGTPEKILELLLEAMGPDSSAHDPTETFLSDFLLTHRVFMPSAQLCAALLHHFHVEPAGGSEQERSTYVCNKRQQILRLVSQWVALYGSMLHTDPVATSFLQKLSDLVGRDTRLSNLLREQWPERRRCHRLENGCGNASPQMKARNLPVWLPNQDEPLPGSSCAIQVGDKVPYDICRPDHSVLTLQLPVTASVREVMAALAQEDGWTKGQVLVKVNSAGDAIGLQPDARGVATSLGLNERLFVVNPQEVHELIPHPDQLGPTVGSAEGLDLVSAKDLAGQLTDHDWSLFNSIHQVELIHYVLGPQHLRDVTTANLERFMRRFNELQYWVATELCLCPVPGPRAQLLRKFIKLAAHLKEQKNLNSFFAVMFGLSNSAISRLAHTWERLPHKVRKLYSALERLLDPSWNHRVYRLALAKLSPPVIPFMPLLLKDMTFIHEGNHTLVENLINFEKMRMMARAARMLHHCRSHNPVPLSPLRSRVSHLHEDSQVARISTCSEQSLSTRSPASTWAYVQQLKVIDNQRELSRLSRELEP

Take `Cc1ccccc1Cn1nnc2c(=O)[nH]c(C3CCCN(C(=O)c4ccc(C(C)(C)C)cc4)C3)nc21` (stereo not given): the Potency entry in test [1], in test [2], in test [3], in test [4] and in test [5] was “inactive” in each case.
Turning to `CC(C)(C)c1ccc(OCc2ccc(C(=O)N/N=C/c3ccc(O)c(O)c3)cc2)cc1`, the Potency entry in test [1] and in test [3] was “inactive” in each case. Moreover, the activation in test [2] was -9.36% [at 17.1 µM, percent relative to cAMP agonist control]; in test [5], 10.5% [at 30.8 µM]. Also, the activity change, negative = inhibition in test [4] is -20.9% [at 30.8 µM].
Consider `COc1ccc(OC)c(N2C(=O)[C@@H]3C(c4ccccc4Cl)=NO[C@@H]3C2=O)c1`, for which the Potency entry in test [1], in test [2], in test [4] and in test [5] was “inactive” in each case. Besides, the Potency in test [3] is 6.01 µM (active).
Take `CCOc1cc(/C=C2/SC(=S)N(CC(=O)O)C2=O)ccc1OC(=O)c1cccs1`: the Potency entry in test [1], in test [2], in test [3], in test [4] and in test [5] was “inactive” throughout.
In the case of `Cc1[nH]c2ccc(C(=O)OC(C)C(=O)N(C)c3ccccc3)cc2c1C` (stereo not given), the Potency result in test [1], in test [2], in test [3], in test [4] and in test [5] was “inactive” in each case.
Consider `Cc1cc(C2(c3ccc(O)c(C)c3)C(=O)N(C)c3ccc(Br)cc32)ccc1O`, for which the Potency result in test [1] and in test [3] was “inactive” in each case. Also, the activation in test [2] was 5.15% [at 17.1 µM, percent relative to cAMP agonist control]; in test [5], 17.4% [at 30.8 µM]. Moreover, the activity change, negative = inhibition in test [4] was -4.41% [at 30.8 µM].
Regarding `COC(=O)c1cc(Sc2c(Cl)cccc2Cl)ccn1`, the Potency entry in test [1], in test [2], in test [4] and in test [5] was “inactive” in each case. In addition, the Potency in test [3] is 30.1 µM (active).
Consider `O=C(NN1C(=O)/C(=C/C=C/c2ccco2)SC1=S)c1ccncc1`, for which the Potency result in test [1], in test [2], in test [3], in test [4] and in test [5] was “inactive” each time.
Consider `O=C(CCC(=O)N1CCSc2ccccc21)NCc1cccc(Br)c1`, for which the Potency entry in test [1] and in test [3] was “inactive” in each case. Further, the activation is 9.98% [at 17.1 µM, percent relative to cAMP agonist control] in test [2] and 10% [at 30.8 µM] in test [5]. The activity change, negative = inhibition in test [4] was 0.997% [at 30.8 µM].
In the case of `Cc1onc(-c2c(F)cccc2Cl)c1C(=O)OCc1cnc(Cl)s1`, the Potency result in test [1], in test [2], in test [4] and in test [5] was “inactive” throughout. Also, the Potency in test [3] is 26.9 µM (active).
As for `O=C(COC(=O)[C@@H]1CC(O)CN1S(=O)(=O)c1ccc(Cl)c(Cl)c1)NC(=O)NCc1ccccc1` (stereo not given in full), the Potency result in test [1], in test [2], in test [3], in test [4] and in test [5] was “inactive” each time.
Consider `C=CCN1C(=O)/C(=C/c2ccc(OC(C)=O)c(OCC)c2[N+](=O)[O-])SC1=S`, for which the Potency result in test [1] and in test [3] was “inactive” in each case. In addition, the activation in test [2] is 0% [at 17.1 µM, percent relative to cAMP agonist control]; in test [5] it was 52.7% [at 30.8 µM]. The activity change, negative = inhibition in test [4] is 12.5% [at 30.8 µM].
With `CCC(C)n1c(SCC(=O)Nc2ccc3[nH]c(=O)[nH]c3c2)nc2ccccc2c1=O` (stereo not given), the Potency result in test [1] and in test [3] was “inactive” throughout. Besides, the activation was 1.51% [at 17.1 µM, percent relative to cAMP agonist control] in test [2] and 13.5% [at 30.8 µM] in test [5]. Further, the activity change, negative = inhibition in test [4] was -15% [at 30.8 µM].
Regarding `O=C(CCn1cnc2onc(-c3ccc(F)cc3)c2c1=O)Nc1ccc(F)c(Cl)c1`, the Potency result in test [1], in test [2], in test [3], in test [4] and in test [5] was “inactive” each time.
Regarding `CC(C)C[C@H]1COCCS(=O)(=O)N1Cc1cccc(Cl)c1`, the Potency result in test [1] and in test [3] was “inactive” each time. For the same molecule, the activation in test [2] was 5.51% [at 17.1 µM, percent relative to cAMP agonist control]; in test [5] it was 2.08% [at 30.8 µM]. Moreover, the activity change, negative = inhibition in test [4] is -14.3% [at 30.8 µM].
Take `O=C(NCCc1c[nH]c2ccccc12)C(=O)Nc1cc2c3c(c1)CC(=O)N3CCC2`: the Potency entry in test [1], in test [2], in test [3], in test [4] and in test [5] was “inactive” throughout.
For the molecule `Cc1ccc(-c2nn(-c3ccccc3)cc2C=C2SC(=S)N(CCS(=O)(=O)O)C2=O)cc1`, the Potency result in test [1] and in test [3] was “inactive” each time. Moreover, the activation is 6.87% [at 17.1 µM, percent relative to cAMP agonist control] in test [2] and 28% [at 30.8 µM] in test [5]. For the same molecule, the activity change, negative = inhibition in test [4] is -16.5% [at 30.8 µM].
In the case of `COc1cc(/C=C(\C#N)c2nc3ccc(C)cc3[nH]2)ccc1OCc1ccc(C)cc1`, the Potency result in test [1], in test [2], in test [3], in test [4] and in test [5] was “inactive” throughout.
As for `COc1cccc(C2CC(c3cccs3)=NN2C(=O)c2ccco2)c1O` (stereo not given), the Potency entry in test [1] and in test [3] was “inactive” each time. Besides, the activation in test [2] is 3.1% [at 17.1 µM, percent relative to cAMP agonist control]; in test [5], 8.43% [at 30.8 µM]. Also, the activity change, negative = inhibition in test [4] was -12.7% [at 30.8 µM].
With `CCc1ccc(-n2c(CCC(=O)O)ccc2-c2cccs2)cc1`, the Potency entry in test [1], in test [2], in test [3], in test [4] and in test [5] was “inactive” throughout.
As for `CCCCC[C@@H](C)N1C[C@@H](COCc2ccccc2)Oc2cc(N3CC[C@H](O)C3)ccc2S1(=O)=O`, the Potency result in test [1] and in test [3] was “inactive” each time. For the same molecule, the activation in test [2] was -2.04% [at 17.1 µM, percent relative to cAMP agonist control]; in test [5] it was 2.97% [at 30.8 µM]. For the same molecule, in test [4], the activity change, negative = inhibition is -7.58% [at 30.8 µM].
In the case of `CC(C)(C)C(=O)NC(Nc1cccc2cccnc12)C(Cl)(Cl)Cl` (stereo not given), the Potency result in test [1] and in test [3] was “inactive” throughout. For the same molecule, the activation in test [2] is 7.17% [at 17.1 µM, percent relative to cAMP agonist control]; in test [5], 21.1% [at 30.8 µM]. Also, the activity change, negative = inhibition in test [4] is -6% [at 30.8 µM].
